Most compounds without a hit are left out; they make up all but 21% or so of the library.
DT40 TDP1 no CPT = qHTS for Inhibitors of human tyrosyl-DNA phosphodiesterase 1 (TDP1): qHTS in cells in absence of CPT | Potency, µM (titrated, usually from 46.2 µM), usual class: inhibitors | 15% of 420,000 active | DT40 Tdp1-/- hTDP1 cells, no CPT, ATP luminescence, 48 h; note: nearly all actives have a fitted effect of over 55% in size
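Growth of hTDP1-complemented DT40 Tdp1-knockout cells is measured by ATP luminescence after at least 48 hr compound exposure at 37 °C, with DMSO substituting for the 20 nM CPT used in the parallel screen.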
ClpP mod = qHTS Assay for Activators of ClpP | purified B. subtilis ClpP, FRET peptide cleavage, 20 min | Potency, µM (series often up to 57.5 µM) | ATP-dependent Clp protease proteolytic subunit (Bacillus subtilis (strain 168)), P80244 | 1.9% of 340,000 active; active = well fitted falling curve with a large enough effect; inconclusive = small, poorly fitted or top-dose-only effect; inactive = no such curve, though single readings can be large or run the other way; note: the source files actives as falling curves though it sought activators and does not explain the sign; nearly all actives have a fitted effect of over 65% in size
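FRET quenching reversal measured ClpP activation: 10 microg/mL B. subtilis ClpP at pH 8 with the FRET-FV decapeptide, read at 430 nm after 320 nm excitation. The 20-min minus 0-min signal was scaled between DMSO/no-enzyme wells and ADEP (5.8 microM final).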
IL1B secr inh = blocks inflammasome-driven IL-1 beta release; 4.7% of 360,000 active; THP-1 LPS/ATP IL-1B secretion, AlphaLISA, 16 h; active compounds read low; AID 743279; activity change, % at 57.5 µM; in the data active = activity change below about -50%; inconclusive = mostly about -30% to -49%
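Secreted IL-1B measured by AlphaLISA bead assay after 16 h compound exposure of THP-1 cells; compounds (final up to 57.5 uM) added 1 h before LPS (250 ng/mL) and ATP (1.25 mM) stimulation; lower signal means less secretion.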
TDP1 cell CPT = DT40-hTDP1 cell growth loss with CPT. chicken DT40 Tdp1-/-;hTDP1 cells + 20 nM CPT, ATP luminescence, 48 h. Potency, µM (highest dose often 46.2 µM), hits mostly inhibitors. 12% of 420,000 active. AID 686979; note: nearly all actives have a fitted effect of over 55% in size
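Chicken DT40 Tdp1-/- cells stably complemented with human TDP1 were seeded at 400 cells/well in medium containing 20 nM camptothecin, exposed to pin-transferred compounds, and grown at 37 °C for at least 48 hr. Viability was read as ATP luminescence.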
D3 antag = blocks the human D3 dopamine receptor; P35462; D3R cells, DiscoveRx beta-arrestin luminescence, antagonist mode; active compounds read low; max response, negative = inhibition, %; 2.5% of 360,000 active; in the data active = max response below about -50%; inconclusive = no clear call, values can overlap the other calls
Target sequence (P35462 whole entry, looked up): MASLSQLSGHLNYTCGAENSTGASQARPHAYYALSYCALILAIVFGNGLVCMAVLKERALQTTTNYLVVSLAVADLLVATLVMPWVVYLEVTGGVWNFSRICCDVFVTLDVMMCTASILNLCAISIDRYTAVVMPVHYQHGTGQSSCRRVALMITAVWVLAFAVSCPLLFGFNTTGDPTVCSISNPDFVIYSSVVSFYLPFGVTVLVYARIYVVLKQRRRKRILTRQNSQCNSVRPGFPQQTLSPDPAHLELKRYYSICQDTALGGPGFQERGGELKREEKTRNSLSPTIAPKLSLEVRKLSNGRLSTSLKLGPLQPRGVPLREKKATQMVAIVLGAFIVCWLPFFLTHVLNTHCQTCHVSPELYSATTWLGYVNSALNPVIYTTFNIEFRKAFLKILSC
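Cells expressing the human receptor were seeded at 1500 cells/well, incubated overnight at 37 degrees C in 5% CO2, then exposed to library compounds with dopamine controls for 90 minutes at 37 degrees C before luminescent detection.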
D3 ag = D3 dopamine receptor (human) agonism | 0.58% of 410,000 active | D3R DiscoveRx beta-arrestin cells, luminescence, 90 min | max activation, % | AID 652048 | P35462; in the data active = max activation above about 30%
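Agonist mode: compounds and dopamine controls were applied to plated cells for 90 min at 37 degrees C after an overnight attachment at 1500 cells/well. Luminescent read-out followed 30 - 60 minutes at room temperature with DiscoveRx detection reagent.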
Hits are given with their value; – = inactive; ? = inconclusive; · = not tested or not shown; ! = a repeat was not active; [ ] = remark or other dose. Unless noted, calls come from the whole dose curve; as a rule, active = well fitted inhibition curve with a large enough effect; inconclusive = small, poorly fitted or top-dose-only effect; inactive = flat fitted curve, though single readings scatter.

SMILES | DT40 TDP1 no CPT | ClpP mod | IL1B secr inh | TDP1 cell CPT | D3 antag | D3 ag
CC(=O)OCC1OC(n2cnc3c(=O)[nH]cnc32)C(OC(C)=O)C1OC(C)=O (stereo not given) | – | · | · | – | · | ·
O=C(NC(=S)Nc1ccccc1N1CCCCC1)c1cccs1 | 21µM | – | – | 16µM | – | –
O=C(/C=C/c1cccs1)N1CCC2(CC1)Oc1ccc(Cl)cc1C(=O)C21CC(c2cccnc2)=NO1 (stereo not given) | ? | – | – | ? | – | 37
Clc1cccc(-c2ccc(CNCc3ccccn3)o2)c1 | ? | – | – | ? | – | –
COc1ccc(-n2c3c(c(=O)[nH]c2=O)C(C(F)(F)F)(C(F)(F)F)N=C(CC(C)C)N3)cc1 | – | – | – | – | – | –
COc1cc2c(=O)c(S(=O)(=O)c3ccc(F)cc3)cn(Cc3ccccc3C)c2cc1OC | 18µM | ? | · | 16µM | · | –
COc1cc(/C=C/c2ccc3cccc(O)c3n2)cc(OC)c1OC | ? | · | -102 | ? | -64 | –
Cc1ccccc1NC(=O)c1ccccc1NC(=O)c1cccs1 | – | · | – | – | – | –
Cc1ccc(C(=O)/C=C/c2cc(Br)cc(Br)c2O)o1 | 29.1µM | – | ? | – | – | –
O=C(Nc1cccs1)Nc1ccc(Br)cc1F | 21µM | – | · | ? | – | –
CCC(Sc1nc2ccccc2c2nc(-c3ccccc3)nn12)C(=O)Nc1cccc(OC)c1 (stereo not given) | 18µM | – | · | ? | · | –
COc1ccc(S(=O)(=O)N(C)Cc2ccc3c(c2)OCCO3)cc1 | ? | – | – | – | – | –
O=C(NC1CCC(=O)N(CCSc2ccccc2)CC1)OCc1ccccc1 (stereo not given) | 16µM | – | – | ? | – | –
CCC(=O)NCCc1nc2cc(NC(=O)c3cccc([N+](=O)[O-])c3)ccc2n1C | – | – | – | – | – | –
Cc1ccc(C2C(C#N)=C(N)Oc3n[nH]c(-c4cccnc4)c32)o1 (stereo not given) | – | · | – | – | – | –
COc1ccc(-c2ccc(C3C(C#N)=C(N)Oc4n[nH]c(C)c43)o2)cc1 (stereo not given) | 21µM | – | – | 21µM | – | –
Cc1ccc(C2CC(=O)NC(SCc3ccccc3)=C2C#N)o1 (stereo not given) | ? | – | – | – | -62 | –
COc1cccc(-c2ccc(NC(=O)C3CCCN(Cc4cc(C)[nH]n4)C3)cc2)c1 (stereo not given) | ? | – | – | ? | – | –
COc1cccc(-c2nn(C)c3sc(C(=O)NCc4ccc(C)cc4)cc23)c1 | ? | 20µM! | – | ? | ? | –
O=C(Nc1ccc(Cl)cc1)Nc1nnc(CSCc2ccccc2)s1 | 18µM | 18µM | – | 16µM | – | –
CC(=O)c1ccc(N2CCN(c3nc4ccccc4c4nc(-c5cccc(C)c5)nn34)CC2)cc1 | – | – | · | – | · | –
CC(=O)N1CCC(N(Cc2ccc(C)o2)C(=O)Nc2ccccc2F)CC1 | – | – | · | – | · | –
CCOC(=O)c1c(-c2ccc(C)o2)csc1NC(=O)CN1CCCCC1 | 21µM | · | ? | ? | – | –
Cc1ccc(NC(=O)Nc2nnc(CSCCOc3ccc(Cl)cc3)s2)cc1 | ? | – | – | – | – | –
COCCNC(=O)C(c1ccco1)N(C(=O)Cn1nnc2ccccc21)c1ccccc1C (stereo not given) | – | – | – | – | – | –
O=C(Cc1ccc(NS(=O)(=O)c2ccc(F)cc2)cc1)NCc1ccccc1 | 23.1µM | – | – | ? | – | –
COc1ccc(C(=O)OC2CC3CC[C@H](C2)N3C(C)=O)cc1OC (stereo not given in full) | –[9.04 µM] | · | · | –[9.04 µM] | · | ·
O=C(/C=C\Nc1ccccn1)c1ccc(Cl)cc1 | ? | – | – | ? | – | –
CCc1nn(CC(=O)N2CCN(c3cccc(C)c3)C(C)C2)c(=O)c2cc3sccc3n12 (stereo not given) | 23µM | – | · | 21µM | · | –
Clc1ccccc1-c1cncnc1NCCN1CCOCC1 | 3.7µM | · | · | 3.3µM | · | ·

From PubChem
